About 4,700 (1.2%) of roughly 390,000 compounds were called active. Roughly 4% stayed inconclusive and do not appear here. Calls come from the whole dose curve; as a rule, active = well fitted inhibition curve with a large enough effect; inconclusive = small, poorly fitted or top-dose-only effect, or another doubt; inactive = no such curve, though single readings can be large or run the other way. The sample as a whole holds a higher share of actives than the screen did.
Molecular target: DNA polymerase eta (Homo sapiens) (UniProt Q9Y253)
Sequence (Q9Y253 whole entry, looked up): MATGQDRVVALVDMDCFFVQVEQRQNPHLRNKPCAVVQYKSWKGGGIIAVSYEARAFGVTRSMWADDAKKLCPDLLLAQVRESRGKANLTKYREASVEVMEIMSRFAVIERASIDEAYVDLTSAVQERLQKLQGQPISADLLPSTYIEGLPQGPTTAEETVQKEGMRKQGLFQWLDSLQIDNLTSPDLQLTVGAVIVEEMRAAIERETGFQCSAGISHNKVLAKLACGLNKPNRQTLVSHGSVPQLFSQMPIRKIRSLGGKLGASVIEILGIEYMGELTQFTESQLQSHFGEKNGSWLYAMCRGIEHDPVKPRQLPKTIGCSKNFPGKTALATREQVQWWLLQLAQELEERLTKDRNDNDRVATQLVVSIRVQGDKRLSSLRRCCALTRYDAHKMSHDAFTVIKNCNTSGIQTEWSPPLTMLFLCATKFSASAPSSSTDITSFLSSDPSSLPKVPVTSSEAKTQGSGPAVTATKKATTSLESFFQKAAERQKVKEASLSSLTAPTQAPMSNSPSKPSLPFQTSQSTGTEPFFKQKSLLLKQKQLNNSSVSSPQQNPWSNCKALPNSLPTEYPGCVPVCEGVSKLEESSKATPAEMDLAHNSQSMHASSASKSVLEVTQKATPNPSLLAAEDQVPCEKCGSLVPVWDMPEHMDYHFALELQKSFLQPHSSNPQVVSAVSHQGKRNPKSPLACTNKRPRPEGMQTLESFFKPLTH
Assay: qHTS for Inhibitors of Polymerase Eta
Details: recombinant Pol eta, fluorescent DNA replication assay; series mostly up to 114 µM; activity change, negative = inhibition: at the top concentration
Summary of the method: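 Pol eta (10 nM) was preincubated with compounds for 15 min at room temperature, after which fluorescent replication substrate (50 nM final) was added to start the reaction. Fluorescence was read kinetically at 0 and 10 min.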
% is set by controls: 0 for no effect and ±100 for the full control effect; potency is the fitted concentration of half-maximal effect.

| SMILES | activity change, negative = inhibition | Potency |
| --- | --- | --- |
| Cc1cc(C)cc(NS(=O)(=O)c2ccc3[nH]cc(C(=O)N4CCCCC4)c(=O)c3c2)c1 | -10.1% (inactive) |  |
| N=C1C(c2nc3ccccc3s2)=C(O)CN1NC(=O)c1ccc([N+](=O)[O-])cc1 |  | 50.1 µM (active) |
| COC(=O)c1ccc(NC(=O)c2cnn(-c3ccc(Cl)cc3)c2C2CCN(C(=O)OC(C)(C)C)CC2)cc1 | -15.1% (inactive) |  |
| Cc1cc(/C=C2/C(=N)N3C(=NC2=O)SN=C3S(C)(=O)=O)c(C)n1-c1ccccc1 |  | 44.7 µM (active) |
| Cc1cccc(N2CCN(c3ccc(C(N)=O)cc3[N+](=O)[O-])CC2)c1C | -7.46% (inactive) |  |
| Cc1cc(C(C)(C)C)cc(S(=O)(=O)Nc2ccc(C(=O)O)cc2)c1C | -15% (inactive) |  |
| COC(=O)c1ccc(-c2nc3cc(NC(C)=O)ccc3o2)cc1 | 0.0029% (inactive) |  |
| COC(=O)c1ccccc1NC(=O)c1cc(-c2ccccc2O)no1 | -4.75% (inactive) |  |
| Cc1ccc(NC(=O)CSc2nnc3[nH]c(=O)cc(C)n23)cc1Cl | 16.8% (inactive) |  |
| CCCCn1c(=N)c(S(=O)(=O)c2ccccc2)cc2c(=O)n3cccc(C)c3nc21 | -22.5% (inactive) |  |
| CCOC(=O)c1ccc(N2C(=O)c3n[nH]c(-c4ccco4)c3C2c2ccc(O)cc2)cc1 (stereo not given) | 4.53% (inactive) |  |
| Cc1ccccc1NC(=O)Cn1cc(C(=O)c2cccs2)c2ccccc21 | -17.3% (inactive) |  |
| O=C(O)C1CCN(c2ccc([N+](=O)[O-])cc2[N+](=O)[O-])CC1 |  | 25.1 µM (active) |
| O=C(COc1ccccc1F)OCc1cc(=O)n2nc(C3CCCCC3)sc2n1 | -18% (inactive) |  |
| CC(C)(C)CC(=O)Nc1nnc(SCC(=O)NCc2cccs2)s1 | -15.9% (inactive) |  |
| COc1ccc(Br)cc1/C=N/Nc1ccc(S(=O)(=O)Nc2ccccc2C(=O)O)cc1[N+](=O)[O-] |  | 15.8 µM (active) |
| Nc1ccc2nc3c(=O)[nH]c(=S)[nH]c3nc2c1 |  | 1.12 µM (active) |
| CC1CCN(C(=O)CCc2nnc3ccc(NCc4ccco4)nn23)CC1 | 0.0463% (inactive) |  |
| Cc1ccc(CN(C(=O)c2ccccc2[N+](=O)[O-])c2ccccn2)cc1 | -1.04% (inactive) |  |
| COCCCNc1nc2c(-c3cccc(C)c3)nnn2c2ccc(Cl)cc12 |  | 25.1 µM (active) |
| CC(=O)c1ccccc1OCc1ccc(C(=O)c2ccccc2)cc1 | -17.2% (inactive) |  |
| C=C(C)C(=O)Nc1cccc(C2=NOC3(C2)C[C@H](C(N)=O)N(C(=O)C(c2ccccc2)c2ccccc2)C3)c1 (stereo not given in full) |  | 3.98 µM (active) |
| COc1ccc(CNC(=O)Cc2coc3ccc(C(C)C)cc23)cc1 | -8.76% (inactive) |  |
| COc1ccccc1NC(=O)C(=O)c1cc(C)n(-c2ccccc2F)c1C | -19.1% (inactive) |  |

| SMILES | activity change, negative = inhibition | Potency |
| --- | --- | --- |
| CCN(CCCNC(=O)c1cc2c(=O)n(CC)c3ccccc3c2s1)Cc1ccccc1 | -10.1% (inactive) |  |
| COc1ccc(Cn2ccnc2SCC(=O)Nc2ccc3c(c2)OCO3)cc1 | -9.75% (inactive) |  |
| CCOc1ccc(N(Cc2ccccc2)C(=O)c2nc(S(C)(=O)=O)ncc2Cl)cc1 | -15.3% (inactive) |  |
| O=C(CCc1nc(CN2CCN(S(=O)(=O)c3ccc(F)cc3)CC2)no1)N1CCCCC1 | -11.5% (inactive) |  |
| O=C(CCc1nc(CN2CCN(S(=O)(=O)c3ccc(Cl)cc3)CC2)no1)N1CCCCC1 | -14.5% (inactive) |  |
| N#Cc1ccc(-c2cccs2)nc1SCc1ccc(Br)cc1 | -21.6% (inactive) |  |
| COc1ccc(Cl)cc1NC(=O)CSc1nc2ccccc2c2nc(-c3ccccc3)nn12 | -14.6% (inactive) |  |
| COCCCNC(=O)c1c(NC(=O)c2cc(=O)c3cc(C)c(C)cc3o2)sc2c1CCCC2 | 8.47% (inactive) |  |
| CC(NC(=O)c1cc2c(=O)n3ccccc3nc2n(C(C)C)c1=N)c1ccccc1 (stereo not given) | -0.776% (inactive) |  |
| Cc1cccc(OCCSc2nc3ccccc3n2CC(=O)N2CCCCC2)c1C | -22.7% (inactive) |  |
| Cc1ccnc(NC(=O)CCC(=O)N(CC(=O)NCCc2ccccc2)Cc2cccs2)c1 | -9.54% (inactive) |  |
| COc1cccc(NC(=O)CSC2=Nc3ccccc3C3=NC(CC(=O)NC4CCCCC4)C(=O)N23)c1 (stereo not given) | -0.885% (inactive) |  |
| Cc1nn(-c2ccc(F)cc2)c(-n2cccc2)c1C(=O)N1CCN(c2ccccc2)CC1 | -19.6% (inactive) |  |
| COc1cccc(NC(=O)c2ccc3nc(CCc4ccccc4)oc3c2)c1 | -19.1% (inactive) |  |
| CSc1cccc(NC(=O)CN2C(=O)CCc3cc(S(=O)(=O)N4CCCCC4)ccc32)c1 | -5.6% (inactive) |  |
| CCc1cc2c(cc(C(=O)OC)n2Cc2nc(-c3ccc(C)cc3)oc2C)s1 | 6.26% (inactive) |  |
| COc1ccc(OC)c(NC(=O)CN2CCCN(Cc3cc(C)ccc3C)S2(=O)=O)c1 | 5.54% (inactive) |  |
| COc1ccc(C)cc1N(C)C(=O)c1c(C)oc2ncnc(N3CCOCC3)c12 | 1.72% (inactive) |  |
| O=C(Nc1ccc(OC(F)(F)F)cc1)C1CCCN(S(=O)(=O)c2ccc(Br)s2)C1 (stereo not given) | -15.9% (inactive) |  |
| CCCc1nn2c(=O)cc(COC(=O)c3ccc(NC(=O)C(C)Oc4ccccc4)cc3)nc2s1 (stereo not given) | -0.486% (inactive) |  |
| CCc1ccc(NS(=O)(=O)c2ccc3[nH]cc(C(=O)NCCc4cccc(C)c4)c(=O)c3c2)cc1 | -14.7% (inactive) |  |
| O=C(CC1Oc2ccc(Cl)cc2NC1=O)NCc1ccccc1 (stereo not given) | 8.21% (inactive) |  |
| COc1ccc(S(=O)(=O)NCc2cccn2Cc2cccc(C)c2)cc1Cl | -14.1% (inactive) |  |
| C=CCn1c(=S)[nH]c2scc(-c3ccco3)c2c1=O |  | 17.8 µM (active) |

| SMILES | activity change, negative = inhibition | Potency |
| --- | --- | --- |
| CC1CCN(c2ccc(C(=O)NCc3ccc4c(c3)OCO4)cc2[N+](=O)[O-])CC1 | -26.9% (inactive) |  |
| CCC1(C)CC(=O)NC1=O (stereo not given) | -1.71% [at 57.1 µM] (inactive) |  |
| COc1ccc(N(C)C(=O)C2CCN(S(=O)(=O)c3cc(Br)cc4c3N(C(C)=O)CC4)CC2)cc1 | -9.98% (inactive) |  |
| Cc1nc(C)c(-c2nnc(-c3cccc(S(=O)(=O)N(C)C)c3)o2)cc1C(=O)NN | -1.81% (inactive) |  |
| CCN(CC)S(=O)(=O)c1cc(C(=O)Nc2ccccn2)ccc1C | 7.37% (inactive) |  |
| CC(c1nnc(SCC(=O)Nc2sccc2C#N)n1-c1ccc(Cl)cc1)N(C)C (stereo not given) | 8.96% (inactive) |  |
| N#Cc1c(-c2ccccc2)nc(SCc2cccc(C(F)(F)F)c2)[nH]c1=O |  | 89.1 µM (active) |
| Cc1ccc(C(=O)c2ccc(N3CCN(C)CC3)c([N+](=O)[O-])c2)cc1 | -11.6% (inactive) |  |
| O=C(O)c1cccc2c1C(=O)N(C1CCCC1)C2 | 2.85% (inactive) |  |
| COc1cc(NS(=O)(=O)c2ccc3c(c2)OCC(C(=O)N2CCCC2)O3)cc(OC)c1 (stereo not given) | -17.2% (inactive) |  |
| NC(CSC(c1ccccc1)(c1ccccc1)c1ccc(-c2ccccc2)cc1)C(=O)O (stereo not given) |  | 25.1 µM (active) |
| CCOc1ccc(CCNC(=O)CN(c2ccc(C)cc2)S(=O)(=O)N(C)C)cc1OCC | -20.3% (inactive) |  |
| COc1ccc(C)cc1NC(=O)c1[nH]c(C)c(C(C)=O)c1C | -13.9% (inactive) |  |
| COc1cccc(Cn2c(CNS(=O)(=O)c3ccc(Cl)s3)nc3cccnc32)c1 | -21.5% (inactive) |  |
| CN(c1ccccc1)S(=O)(=O)c1ccc(Cl)c(C(=O)OCC(=O)NCc2ccco2)c1 |  | 31.6 µM (active) |
| NC(=O)C1CCN(C(=O)c2cccc(NC(=O)c3nsc4ccccc34)c2)CC1 | -11% (inactive) |  |
| CCc1ccccc1N1C(=O)CN(S(=O)(=O)CC)CC1(C)C(=O)NC1CCCCC1 (stereo not given) | -9.39% (inactive) |  |
| COc1ccc(Nc2ncc3c(n2)CCN(C(=O)OC(C)(C)C)C3)cc1 | -17.4% (inactive) |  |
| O=C(CSCc1ccc([N+](=O)[O-])cc1)NCCSCc1ccccc1 | -14.8% (inactive) |  |
| CCc1nnc(NC(=O)Cc2cccs2)s1 |  | 35.5 µM (active) |
| COc1ccc(/C=C/c2noc(-c3ccccc3O)n2)cc1OC | -0.332% (inactive) |  |
| Cc1c(C(=O)N2CCCC2)oc2c1-c1nn(CC(=O)NCc3ccc(OC(C)C)cc3)cc1CC2 | -18.6% (inactive) |  |
| COc1ccc2oc(=O)c(-c3cn4c(n3)sc3cc(OC)ccc34)cc2c1 | -9.11% (inactive) |  |
| O=C(O)c1c(CNCc2cccc(F)c2)c2ccccc2n1Cc1ccccc1 | -0.34% (inactive) |  |

| SMILES | activity change, negative = inhibition | Potency |
| --- | --- | --- |
| CCOC(=O)c1ccc(-c2ccc(/C=C(\C#N)C(=O)Nc3ccc(C)cc3)o2)cc1 | -6.58% (inactive) |  |
| COc1cccc(NC(=O)N(Cc2cn(C)c3ccccc23)C2CCCCCC2)c1 | -20.2% (inactive) |  |
| Cc1ccccc1NC(=O)c1cc2c([nH]c1=O)CC(C)(C)CC2=O | -4.53% (inactive) |  |
| CCOC(=O)c1c(NC(=O)CSc2nnc(CN3CCOCC3)n2C)sc2c1CCCC2 | -21.9% (inactive) |  |
| CCCS(=O)(=O)c1ncc(Cl)c(C(=O)Nc2scc(-c3ccccc3)c2C(=O)OCC)n1 | -15.6% (inactive) |  |
| COc1cc(Cl)c(NC(=O)C(NS(=O)(=O)c2cccs2)C(C)C)c(OC)c1 (stereo not given) | -6.74% (inactive) |  |
| Cc1ccc(-c2cn3c(n2)sc2cc(C(=O)NCc4cccs4)ccc23)c(C)c1 | -19.4% (inactive) |  |
| Cc1ccn2c(=O)nc(SCC(=O)NCc3ccc(F)cc3)nc2c1 |  | 28.2 µM (active) |
| O=C1Nc2ccc([N+](=O)[O-])cc2C1=Nc1cccc(CO)c1 |  | 20 µM (active) |
| COc1ccc(CC(=O)Nc2ccc(-c3nc4ccccc4s3)c(C)c2)cc1 | -9.77% (inactive) |  |
| COc1ccc(CCNC(=O)CCCn2c(=O)c3ccccc3n(Cc3ccc(C)cc3)c2=O)cc1OC | -10.4% (inactive) |  |
| Cc1ccc(C(=O)Oc2coc(CSc3nnc(NC(=O)c4cccs4)s3)cc2=O)cc1C |  | 7.94 µM (active) |
| O=C(CSc1ccc(/C=N/NC(=O)c2cccc(F)c2)o1)Nc1ccccc1 | -3.64% (inactive) |  |
| NC(=O)CSc1nnc(NC(=O)c2ccc(Br)o2)s1 |  | 20 µM (active) |
| Cc1ccc(C(=O)N/N=C/c2sc(=O)n(Cc3cccc(C(=O)O)c3)c2Cl)cc1 | -4.43% (inactive) |  |
| O=S(=O)(NCCc1nnc2ccc(SCc3ccc(Cl)cc3Cl)nn12)c1ccccc1 | -23% (inactive) |  |
| CCc1nnc(NC(=O)CSc2nnc(COc3ccc(C#N)cc3)n2-c2ccccc2)s1 | -0.262% (inactive) |  |
| COc1cccc2c1C(=O)c1c(O)c3c(c(O)c1C2=O)CC(O)(C(C)=NNC(=O)c1ccc(Cl)c(Cl)c1)CC3OC1CC(N)C(O)C(C)O1 (stereo not given) |  | 12.6 µM (active) |
| CC(=O)c1ccc(NC(=O)CSc2nnc(NC(=O)Nc3ccccc3)s2)cc1 | -10.6% (inactive) |  |
| CC(C)(C)n1c(=O)[nH]c2c(c1=O)CCC2 | -3.5% (inactive) |  |
| CCN(C(=O)c1sc2cc(OC)ccc2c1Cl)c1ccccc1 | -18.2% (inactive) |  |
| CC(C)CC(=O)NCC(c1ccc2c(c1)OCO2)N1CCN(c2ccc(F)cc2)CC1 (stereo not given) | -22.4% (inactive) |  |
| CCc1cccc(NC(=O)c2cnc(N3CCOCC3)c3ccccc23)c1 | -24.7% (inactive) |  |
